Records with an inconclusive call do not appear. Activity calls are given as the source filed them. Unless noted, calls follow the shape of the dose curve; as a rule, active = well fitted curve in the direction sought with a large enough effect; inconclusive = small, poorly fitted or top-dose-only effect, or another doubt; inactive = no such curve, though single readings can be large; an effect the other way counts as inactive or inconclusive.
Key:
[1] = Cell Viability - HepG2 (AID 433; calls by dose curve;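 also: potency is read from the fitted curve at half-maximal effect; potency for ATP loss meaning cytotoxicity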); settings: qHTS
How it was run: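 HepG2 hepatocellular carcinoma cells (1500/well) were treated with compounds for 40 h at 37 °C in complete medium; intracellular ATP was read by CellTiter-Glo luminescence. Data were normalized to DMSO and 100 uM tamoxifen, and AC50 came from Hill fits.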

[2] = Cell Viability - N2a (AID 540); settings: N2a mouse neuroblastoma cell viability; activity change, negative = cytotoxicity: at 92.2 µM (top of the series);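 also: plate controls were DMSO alone for no effect and tamoxifen control for full effect; nearly all actives have a fitted effect of over 45% in size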
How it was run: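 Mouse neuroblastoma N2a cells, 1500/well, exposed to compounds 40 h at 37 °C in complete medium. Viability measured as cellular ATP by CellTiter-Glo luminescence; AC50 from Hill fits of concentration-response.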

[3] = Cellular Toxicity (caspase-3) HepG2 (AID 654); settings: HepG2 caspase-3 activation, luminescence, 0% = DMSO only, 100% = tamoxifen; series mostly up to 92.2 µM;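 also: cells exposed to compound for 16 hours before reading; 0% = DMSO alone and 100% = caspase signal from 100 µM tamoxifen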
How it was run: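 HepG2 cells (1500/well) were treated 16 h at 37 °C in complete medium, then caspase 3/7 activity was read by Caspase-Glo luminescence. Data were normalized to DMSO and 100 uM tamoxifen; AC50 came from Hill-equation fits of qHTS concentration-response.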

[4] = Cellular Toxicity (caspase-3) HUV-EC-C (AID 656); settings: HUV-EC-C cells, caspase-3 activation (apoptosis), vehicle = 0, 100 µM tamoxifen = 100%; series mostly up to 92.2 µM
How it was run: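 HUV-EC-C endothelial cells, 1000/well, were pre-incubated 5 hr at 37°C, then exposed to compounds for 16 hr at 37°C. Caspase-Glo 3/7 luminescence was read after 20 min at room temperature. AC50 came from Hill fits, normalized to DMSO and 100 uM tamoxifen.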

[5] = Cellular Toxicity (caspase-3) BJ (AID 658); settings: BJ fibroblasts, luminescence, normalized: DMSO 0%, staurosporine 100%; series mostly up to 91.7 µM;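 also: 0% = DMSO basal and 100% = 10 µM staurosporine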
How it was run: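 Readout: Caspase-Glo 3/7 luminescence increase in BJ cells after 16 hr treatment at 37 °C. Staurosporine and tamoxifen served as positive controls; AC50 values came from Hill modelling of data normalized to DMSO and 10 uM staurosporine.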

[6] = Cellular Toxicity (caspase-3) NIH 3T3 (AID 666); settings: NIH 3T3 caspase-3 activation, apoptosis/toxicity; series mostly up to 92.2 µM;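 also: caspase signal read after 16 h compound exposure; 0% = DMSO basal and 100% = 100 µM tamoxifen stimulation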
How it was run: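 Mouse NIH 3T3 fibroblasts (1000/well) treated 16 h at 37 C; caspase-3/7 activity measured by Caspase-Glo 3/7 luminescence after 20 min. Normalized to DMSO and 100 uM tamoxifen; AC50 from Hill fits.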

[7] = molecular target: Cytochrome P450 3A4 (Homo sapiens) (UniProt P08684); experiment: qHTS Assay for Inhibitors and Substrates of Cytochrome P450 3A4 (AID 884); settings: recombinant CYP3A4, Luciferin-PPXE luminescence; series mostly up to 57.1 µM; also: % is scaled to controls: 0 for no effect and ±100 for the full control effect; nearly all actives have a fitted effect of over 50% in size
Sequence of Cytochrome P450 3A4 (Homo sapiens) (P08684 whole entry, looked up): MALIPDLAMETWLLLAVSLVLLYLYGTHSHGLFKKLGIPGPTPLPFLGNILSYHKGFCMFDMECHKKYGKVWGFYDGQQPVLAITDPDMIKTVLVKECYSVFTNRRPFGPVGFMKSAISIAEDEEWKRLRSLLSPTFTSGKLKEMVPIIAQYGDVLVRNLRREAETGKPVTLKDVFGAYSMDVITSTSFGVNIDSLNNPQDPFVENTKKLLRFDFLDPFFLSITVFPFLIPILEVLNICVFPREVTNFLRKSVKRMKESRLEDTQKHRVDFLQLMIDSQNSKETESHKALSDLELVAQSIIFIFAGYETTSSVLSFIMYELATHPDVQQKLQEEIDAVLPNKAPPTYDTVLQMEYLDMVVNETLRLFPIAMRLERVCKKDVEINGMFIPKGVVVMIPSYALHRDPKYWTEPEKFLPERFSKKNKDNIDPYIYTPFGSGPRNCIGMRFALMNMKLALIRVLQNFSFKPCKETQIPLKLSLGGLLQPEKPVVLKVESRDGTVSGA
How it was run: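 20 nM human CYP3A4 with 25 uM Luciferin-PPXE (at KM) in 200 mM KPO4, preincubated 10 min with compound; NADPH regeneration started a 60 min RT reaction. Luciferin detected by luminescence, normalized to 57 uM ketoconazole as full inhibition.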

[8] = MultiTox-Fluor Cytotoxicity Assay - LYMP1-001 - Dead Cells (AID 946); settings: LYMP1-001 lymphoblastoid cells, dead-cell protease fluorescence; series mostly up to 92.2 µM;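 also: 0% = DMSO and 100% = tetraoctylammonium bromide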
How it was run: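 In this qHTS, 15 uM tetraoctylammonium bromide defined 100% and DMSO defined basal activity. Lymphoblastoid cells (LYMP1-001, 2500 per well) received compound for 16 hr at 37 C before a fluorogenic dead-cell substrate readout at 485/520 nm.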

[9] = MultiTox-Fluor Cytotoxicity Assay - LYMP1-002 - Live Cells (AID 955); settings: LYMP1-002 lymphoblastoid live-cell protease fluorescence viability; series mostly up to 46.1 µM; also: % is scaled to controls: 0 for no effect and ±100 for the full control effect
How it was run: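 Human lymphoblastoid LYMP1-002 cells, 2500/well, treated 16 h at 37 C in complete medium. Live-cell protease activity via GF-AFC fluorescence (Ex/Em 405/510) after 60 min reagent incubation; AC50 from Hill fits.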

[10] = MultiTox-Fluor Cytotoxicity Assay - LYMP1-002 - Dead Cells (AID 960); settings: LYMP1-002 lymphoblastoid cells, dead-cell protease fluorescence; series mostly up to 46.1 µM;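 also: 0% = DMSO and 100% = tetraoctylammonium bromide; nearly all actives have a fitted effect of over 60% in size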
How it was run: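 Human lymphoblastoid LYMP1-002 cells, 2500/well, treated 16 h at 37 C; dead-cell protease cleavage of bis-AAF-R110 read by fluorescence (485/520); normalized to DMSO and 15 uM tetraoctylammonium bromide; AC50 from Hill fit.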

[11] = Cell Viability - LYMP2-009 (AID 968); settings: LYMP2-009 lymphoblastoid cell viability; series mostly up to 92.2 µM; also: nearly all actives have a fitted effect of over 55% in size; also: potency is read from the fitted curve at half-maximal effect
[12] = Cell Viability - LYMP2-017 (AID 972); settings: LYMP2-017 lymphoblastoid cell viability; series mostly up to 92.2 µM; also: nearly all actives have a fitted effect of over 55% in size; also: potency is read from the fitted curve at half-maximal effect; as to activity change, negative = cytotoxicity: % is scaled to controls: 0 for no effect and ±100 for the full control effect
How it was run: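 LYMP2-017 human lymphoblastoid cells (2500/well) settled 5 hr at 37 C, then exposed to compound 24 hr at 37 C in complete medium. Viability taken as intracellular ATP by CellTiter-Glo luminescence after 30 min at RT; AC50 from Hill fits.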

[13] = molecular target: Thyroid hormone receptor beta (Homo sapiens) (UniProt P10828); experiment: qHTS assay for small molecule agonists of thyroid hormone receptor beta signaling (AID 588545; calls by dose curve); settings: TR-UAS-bla GripTite HEK 293, beta-lactamase ratio, agonist mode, 18 h; series mostly up to 76.7 µM
Sequence of Thyroid hormone receptor beta (Homo sapiens) (P10828 whole entry, looked up): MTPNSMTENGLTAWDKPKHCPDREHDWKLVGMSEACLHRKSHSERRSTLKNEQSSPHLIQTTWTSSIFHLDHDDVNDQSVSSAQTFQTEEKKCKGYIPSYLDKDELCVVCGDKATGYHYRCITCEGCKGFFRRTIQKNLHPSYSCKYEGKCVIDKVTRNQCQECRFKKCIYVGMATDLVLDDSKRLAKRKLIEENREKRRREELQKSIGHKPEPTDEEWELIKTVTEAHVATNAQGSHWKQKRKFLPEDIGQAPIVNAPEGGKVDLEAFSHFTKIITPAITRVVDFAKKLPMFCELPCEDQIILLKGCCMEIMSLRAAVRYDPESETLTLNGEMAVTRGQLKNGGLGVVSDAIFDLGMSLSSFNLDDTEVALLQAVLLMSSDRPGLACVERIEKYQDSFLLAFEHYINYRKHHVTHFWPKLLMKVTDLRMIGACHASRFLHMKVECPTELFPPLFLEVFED
How it was run: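 In this cell-based screen, titrated compounds act on HEK 293 cells held in medium with 2% charcoal/dextran FBS, NEAA and pyruvate for 18 hrs at 37 C. Responses are expressed relative to T3 (10 nM) as 100% and basal DMSO as 0%.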

[14] = Cell Viability - BJ (AID 421; calls by dose curve;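 also: potency is read from the fitted curve at half-maximal effect; cells exposed to compound for 40 hours at 37 °C before readout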); settings: BJ fibroblast viability, qHTS
How it was run: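 Quantitative HTS: ATP depletion in BJ cells after 40 hr compound exposure in complete culture medium, detected with CellTiter-Glo; AC50 from standard Hill fits.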

[15] = Cellular Toxicity (caspase-3) Jurkat (AID 655); settings: Jurkat caspase-3 activation, luminescence; caspase-3 activation: at 92.2 µM (top of the series), DMSO = 0%, tamoxifen = 100%;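 also: cells exposed to compound for 16 h at 37 °C before reading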
How it was run: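 Jurkat cells (5000/well) in complete medium were treated with compounds for 16 hr at 37 °C, then Caspase-Glo 3/7 luminescence was read after 20 min at room temperature. Data normalized to DMSO (basal) and 100 uM tamoxifen (100%); AC50 from Hill fit.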

[16] = Cell Viability - LYMP2-011 (AID 969); settings: LYMP2-011 lymphoblastoid cells viability; series mostly up to 92.2 µM;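 also: 0% = DMSO only and full inhibition = 92 µM tetraoctylammonium bromide; nearly all actives have a fitted effect of over 60% in size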
How it was run: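 2500 cells/well in complete medium, compound-treated 24 h at 37 C. Viability read as intracellular ATP by CellTiter-Glo luminescence after 30 min at room temperature. AC50 from Hill fits of qHTS concentration-response data.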

[17] = Cell Viability - LYMP2-021 (AID 974); settings: LYMP2-021 lymphoblastoid cells viability; series mostly up to 92.2 µM;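 also: compound exposure lasts 24 hours at 37 °C; % is scaled to controls: 0 for no effect and ±100 for the full control effect; nearly all actives have a fitted effect of over 55% in size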
How it was run: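 Human lymphoblastoid LYMP2-021 cells, 2500/well in complete medium, treated 24 hours at 37 C. Intracellular ATP by CellTiter-Glo luminescence (30 min, RT); AC50 from Hill fits of concentration-response.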

[18] = Cell Viability - LYMP2-016 (AID 984); settings: LYMP2-016 lymphoblastoid cell viability, qHTS; series mostly up to 92.2 µM; also: % is scaled to controls: 0 for no effect and ±100 for the full control effect; nearly all actives have a fitted effect of over 55% in size
How it was run: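 Human lymphoblastoid cells (LYMP2-016), 2500/well in complete medium, preincubated 5 hr at 37 C, then compound-treated 24 hr at 37 C. Intracellular ATP read by CellTiter-Glo luminescence after 30 min at room temperature; AC50 from Hill-equation concentration-response fits.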

[19] = Cell Viability - LYMP2-026 (AID 989); settings: LYMP2-026 lymphoblastoid cell viability, qHTS; series mostly up to 92.2 µM; also: % is scaled to controls: 0 for no effect and ±100 for the full control effect; nearly all actives have a fitted effect of over 50% in size
How it was run: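 Human lymphoblastoid LYMP2-026 cells, 2500/well, exposed to compound 24 h at 37 C in complete medium. Viability as intracellular ATP by CellTiter-Glo luminescence; AC50 from Hill fits of qHTS concentration-response.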

[20] = molecular target: Vitamin D3 receptor (Homo sapiens) (UniProt P11473); experiment: qHTS assay for small molecule agonists of vitamin D receptor signaling (AID 588543; calls by dose curve;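 also: 0% = DMSO basal and 100% = reference agonist control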); settings: HEK293T VDR-UAS-bla, beta-lactamase ratio, 16 h; series mostly up to 76.8 µM
Sequence of Vitamin D3 receptor (Homo sapiens) (P11473 whole entry, looked up): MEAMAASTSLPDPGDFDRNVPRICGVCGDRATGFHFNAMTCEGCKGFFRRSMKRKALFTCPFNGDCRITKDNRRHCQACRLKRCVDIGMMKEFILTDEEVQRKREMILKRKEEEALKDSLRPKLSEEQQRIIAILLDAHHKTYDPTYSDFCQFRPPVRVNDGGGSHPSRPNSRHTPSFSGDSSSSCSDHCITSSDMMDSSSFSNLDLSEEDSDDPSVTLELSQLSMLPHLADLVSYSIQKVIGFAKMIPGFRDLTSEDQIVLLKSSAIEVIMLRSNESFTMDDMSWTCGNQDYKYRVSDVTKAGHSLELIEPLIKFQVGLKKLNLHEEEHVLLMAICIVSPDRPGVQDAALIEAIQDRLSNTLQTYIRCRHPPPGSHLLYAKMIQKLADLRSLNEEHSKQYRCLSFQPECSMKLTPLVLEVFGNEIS
How it was run: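 GeneBLAzer VDR-UAS-bla HEK293T cells in 2% charcoal-stripped FBS medium were dosed with compound titrations for 16 h at 37 °C; CCF4 β-lactamase readout (405 nm ex, 460/530 nm em). EC50 and efficacy from Hill fits, normalized to 50 nM calcitriol (100%) and DMSO (0%).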

N#CC(Br)Br
active: Potency [11] 50.1 µM | Potency [12] 39.8 µM
inactive: Potency [1] > 92 µM | Potency [2] | outcome [3] | outcome [4] | outcome [5] | Potency [6] | Potency [7] | outcome [8] | outcome [9] | Potency [10] | Potency [13]

Cl/C=C/Cl
inactive: Potency [14] > 92 µM | Potency [1] > 92 µM | Potency [2] | outcome [3] | caspase-3 activation [15] -1.85% | outcome [4] | outcome [5] | Potency [6] | Potency [7] | outcome [8] | outcome [9] | Potency [10] | Potency [11] | Potency [16] | Potency [12] | Potency [17] | Potency [18] | Potency [19] | outcome [20] | Potency [13]

Clc1cccc(Cl)c1Cl
inactive: Potency [14] > 92 µM | Potency [2] | outcome [3] | caspase-3 activation [15] -0.0806% | outcome [4] | outcome [5] | Potency [6] | Potency [7] | outcome [8] | outcome [9] | Potency [10] | Potency [11] | Potency [16] | Potency [12] | Potency [17] | Potency [18] | Potency [19] | outcome [20] | Potency [13]

Source: PubChem BioAssay (NCATS)
